GLP-1R agonist: agonists of human GLP-1 receptor; P43220; actives 0.007% (n = 380,000); HEK293 GLP-1R CRE-luciferase, luminescence, 4-6 h; cells express a hypersensitive GLP-1R form; Potency, µM (doses to about 45.6 µM), for inactives: at the top dose activation, hits mostly activators; further: potency means the concentration at half of the fitted maximal effect; % of control where 0% means no effect
ClpP mod: qHTS Assay for Activators of ClpP; ATP-dependent Clp protease proteolytic subunit (Bacillus subtilis (strain 168)), P80244; purified B. subtilis ClpP, FRET peptide cleavage, 20 min; Potency, µM (top dose mostly 57.5 µM), for the others: at the highest dose activity change, negative = active; actives 1.9% (n = 340,000); AID 651965, 2013; active means well fitted falling curve with a large enough effect; inconclusive means small, poorly fitted or top-dose-only effect; inactive means no such curve, though single readings can be large or run the other way; further: potency means the concentration at half of the fitted maximal effect; the source files actives as falling curves though it sought activators and does not explain the sign; nearly all actives have a fitted effect of over 65% in size
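Buffer: 100 mM Tris/HCl pH8, 100 mM KCl, 0.05% low protease BSA, 2.5% glycerol, 0.01% Tween-20. ClpP 10 microg/mL final; 20 min RT; delta FRET normalized to ADEP and DMSO controls.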
DRD3 antagonist: D3 dopamine receptor (human) antagonism; actives 2.5% (n = 360,000); P35462; max response, negative = inhibition, %; D3R cells, DiscoveRx beta-arrestin luminescence, antagonist mode; stronger effect = lower value; in the data active means max response below about -50%; inconclusive means no clear call, values can overlap the other calls; further: on the % scale 0 is the no-effect control and ±100 the full control effect
Target sequence (P35462 whole entry, looked up): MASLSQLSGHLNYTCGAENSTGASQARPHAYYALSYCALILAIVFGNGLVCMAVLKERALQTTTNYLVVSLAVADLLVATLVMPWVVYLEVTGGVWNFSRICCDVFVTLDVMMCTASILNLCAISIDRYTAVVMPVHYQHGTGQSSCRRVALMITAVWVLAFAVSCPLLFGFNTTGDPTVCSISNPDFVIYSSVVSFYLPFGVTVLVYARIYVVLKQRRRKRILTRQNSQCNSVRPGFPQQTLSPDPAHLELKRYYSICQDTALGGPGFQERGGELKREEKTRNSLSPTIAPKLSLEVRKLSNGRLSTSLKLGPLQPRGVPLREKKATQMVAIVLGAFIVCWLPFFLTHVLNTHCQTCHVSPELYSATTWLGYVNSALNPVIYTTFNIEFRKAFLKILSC
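Cells plated overnight at 1500 cells/well, then exposed to library compounds with dopamine controls for 90 minutes at 37 degrees C. DiscoveRx reagent added for 30–60 minutes at room temperature; luminescence read, quantitative HTS format.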
GLP1R inv ag: GLP-1 receptor (human) inverse agonism; HEK293 GLP-1R CRE-luciferase, luminescence, 24 h; GLP-1R form is constitutively active; Potency, µM (top dose mostly 38.3 µM), for the others: at the highest dose activity change, negative = inhibition, actives largely listed as inhibitors; actives 1.6% (n = 410,000); AID 624417; further: potency means the concentration at half of the fitted maximal effect; on the % scale 0 is the no-effect control and ±100 the full control effect; nearly all actives have a fitted effect of over 55% in size
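Assay principle: reduced luminescence from a cAMP-responsive reporter in HEK293 cells co-expressing a constitutively active GLP-1R. Conditions: 24 hr compound incubation, 37 deg C, 5% CO2.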
D3 ag: activates the human D3 dopamine receptor; max activation, %; P35462; AID 652048; D3R DiscoveRx beta-arrestin cells, luminescence, 90 min; actives 0.58% (n = 410,000); in the data active means max activation above about 30%; further: 0% is about no effect
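Cells at 1500/well, incubated overnight, then treated with pinned compounds (dopamine as control) for 90 min at 37 degrees C. DiscoveRx reagent added for 30 - 60 minutes at room temperature; luminescence read.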
HEK293 tox: cytotoxicity counter-screen for GLP-1 receptor inverse agonists; HEK293 cAMP-luciferase reporter cells, luminescence, 24 h; Potency, µM (highest dose often 38.3 µM), for inactives: at the top dose activity change, negative = inhibition, usual class: inhibitors; actives 0.13% (n = 410,000); AID 624418;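 further: loss of luciferase light is scored as toxicity; potency means the concentration at half of the fitted maximal effect; on the % scale 0 is the no-effect control and ±100 the full control effect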
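1536-well qHTS counterscreen of the MLSMR; 200 cells/uL, 12 h pre-incubation, 23 nL cpd, 24 h at 37 deg C 5% CO2, luciferase detection reagent, 12 min RT, luminescence. Inhibition = undesired.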
* = called active by the depositor; ? = inconclusive; · = no result shown; [ ] = dose if it differs, or a comment. Only some compounds are listed: those with a hit (about 5.7% of all), similar ones and a draw of the others. Unless noted, the call rests on the fitted dose curve; in most records, active means well fitted curve in the direction sought with a large enough effect; inconclusive means small, poorly fitted or top-dose-only effect, or another doubt; inactive means no such curve, though single readings can be large; an effect the other way counts as inactive or inconclusive.

SMILES	GLP-1R agonist	ClpP mod	DRD3 antagonist	GLP1R inv ag	D3 ag	HEK293 tox
CN(Cc1ccc(Cl)cc1)C(=O)CNC(=O)C12CC3CC(CC(C3)C1)C2	4%	0%	-23	8.9µM*	-22	-1%
CN1CCN(C(c2cccs2)c2nnnn2Cc2ccc(F)cc2)CC1 (stereo unspecified)	-1%	·	-6	-16%	-2	-2%
CCN(c1ccccc1)S(=O)(=O)c1ccc(C(=O)Nc2nnc(CSC)o2)cc1	0%	0%	-1	?	-1	-16%
Cc1ccc(-c2nc3cccnc3o2)cc1NC(=O)COc1ccc(C(C)(C)C)cc1	-32%	28µM*	103	?	79*	?
COC(=O)c1sccc1S(=O)(=O)N1CCN(c2ccccc2OC)CC1	·	1%	·	-17%	2	-10%
CC(SCc1ccccc1)C(=O)N/N=C/c1cc2c(cc1Br)OCO2 (stereo unspecified)	1%	-22%	-11	10µM*	6	76%
O=C(C(=O)N1CCCCCC1)c1c[nH]c2ccccc12	13%	-1%	-4	-22%	-4	1%
CCOc1ccc(-c2cn3c(n2)sc2cc(C(=O)NCCCN(CC)CC)ccc23)cc1	·	?	·	10µM*	-18	?
Cc1ccc(-c2csc3ncnc(-n4cnc5ccccc54)c23)cc1	17%	28µM*	-1	?	1	-11%
COc1cc2c(=O)n(Cc3ccccc3)c(=O)n(CC(=O)NCC3CCCO3)c2cc1OC (stereo unspecified)	0%	?	-1	-7%	1	-17%
Cc1cc(C)cc(N2CN=c3s/c(=C\c4ccco4)c(=O)n3C2)c1	-5%	0%	15	21%	1	-5%[1.53 µM]
COc1ccc(Cc2nc3c4c(ncn3n2)Oc2ccc3ccccc3c2C4c2ccc(OC)c(OC)c2)cc1 (stereo unspecified)	15%	13µM*	-2	?	-7	4%
CCOC(=O)c1cc(C#N)c(N2CCCC2)nc1-c1ccccc1	24%	28µM*	0	?	5	26%
Cc1ccc(Oc2ncccc2NC(=O)CC2(CC(=O)O)CCCC2)c2c1CCC2	1%	·	3	-8%	-3	0%
CC(=O)Nc1ccc2nc(-c3cc(C)ccc3C)[nH]c2c1	·	4%	·	-31%	-1	-23%
COc1ccc(Cl)cc1/C=C/c1ccc2cccc(O)c2n1	11%	-2%	-84*	-19%	-22	-5%
COCCNc1oc(-c2ccc(Cl)cc2)nc1C#N	5%	-5%	-4	14%	2	12%
CCCCN1CCC(CN2C(=S)NC[C@@H]2CC(C)C)CC1	7%	-3%	-80*	-1%	-46	-10%
Nc1ccc2nc(-c3ccccc3)sc2c1	-39%	?	?	8.9µM*	-10	126%
COc1ccccc1N=C1NC(=O)/C(=C/c2ccc(N(C)C)cc2)S1	11%	1%	-95*	?	-13	51%
CC(=O)Nc1ccc(OCC(O)CN2CCN(c3cc(Cl)ccc3C)CC2)cc1 (stereo unspecified)	6%	-3%	-10	?	-58	?

High-throughput results deposited in PubChem by National Center for Advancing Translational Sciences (NCATS).
